Experimental data as given in ChEMBL document CHEMBL4513216, “Probing the Open Global Health Chemical Diversity Library for Multistage-Active Starting Points for Next-Generation Antimalarials” (ACS Infect Dis, 2020).
About 8,600 (12%) of roughly 69,000 compounds showed an effect of 50% or more. The sample holds strong results, similar compounds and a random draw of the others, so the mix is not that of the screen.

tested on: Plasmodium berghei; assay: Screen against P. berghei liver stage (PbLuc), transformed with Luciferase, at 10uM; format: functional, HepG2; settings: tested at 10 uM

Compound | INHIBITION [%]
Cc1ccc(CN2CCC3(C2)C(=O)N(CC(N)=O)c2ccccc23)s1 (stereo not given) | 32.5
Cc1cc(-c2cccc(-c3ccn(CCCO)n3)c2)nc(N(C)C)n1 | -22.8
Cn1nnc2c1CCN(Cc1ccncc1)C2COCc1ccccc1 (stereo not given) | 17.2
O=S(=O)(NCc1ccnc(-n2ccnc2)c1)c1cncc(Cl)c1 | 15.2
NC(=O)c1ccc(C2CCCNC2)nc1 (stereo not given) | 26.8
CC(C)CN1C(=O)CO[C@@H]2CN(C(=O)CC(F)(F)F)C[C@H]21 | 54.1
Cc1cc(-c2c(C)c(-c3cnn(C)c3)nc(N)c2C#N)oc1C | 31.6
O=C1CCNc2ncc(-c3ccc(Cl)cc3)cc2CN1C1CC1 | 7.85
CN(Cc1ccccc1)CC(C)(C)NC(=O)c1cnccn1 | 64.5
CSc1nccc(N2C[C@H]3CC[C@@H](C2)N(CC2CCC2)C3=O)n1 | 22.3
O=C([C@H]1CC[C@@H]2[C@@H](CCN2C2CCCCC2)O1)N1CCOCC1 | 20.6
OC1(CNc2cc(C(F)(F)F)nc3ccccc23)CCOCC1 | -32.3
Cc1nn(C)c2c(N3CCN(C)CC3)nc(C3CC3)nc12 | 21.5
O=C(NCc1ccco1)[C@@H]1CC[C@@H]2[C@@H](CCN2CC2CC2)O1 | 12.3
O=c1ccc(-c2cccs2)nn1CN1CCOCC1 | -1.33
O=C(CC1CC1)N[C@@H]1CN(C(=O)c2cccs2)C[C@@H]2CCCO[C@@H]21 | 53.9
COc1cccc(OCCCc2cncc(C(N)=O)c2)c1 | -10.3
CS(=O)(=O)N1CCO[C@@H]2CN(C(=O)N3CCCC3)CC[C@@H]2C1 | 43.9
CN(C)CCN1CCC2[C@@H]1CCN2Cc1ccc2c(c1)OCO2 (stereo not given in full) | -9.74
N#Cc1ccc(C(=O)N2CCc3c(COCC4CC4)cncc3C2)cc1 | 43

Compound | INHIBITION [%]
CCCc1cc(=O)[nH]c(-c2cccc(CN3CCCCCC3)c2)n1 | 43.9
O=C(c1ccnnc1)N1CC[C@@H](O)[C@@H]1Cc1ccccc1 | -3.58
OC1(c2ccccc2F)CCN(Cc2ccccc2N2CCCC2)CC1 | 46.2
CCOc1cc2c(cc1CNC(Cc1cccs1)c1nccs1)OCO2 (stereo not given) | 52
c1cc(CNCc2ccnc(N3CCCC3)c2)c2c(c1)OCCO2 | 44.4
O=C(CN1CC(c2nc(C3CC3)no2)C1)NCc1ccc(F)cc1 | -50.7
Cc1cc2nc(C(C)C)cc(NC(C)c3nncn3C3CCCC3)n2n1 (stereo not given) | 51.2
CCCN(CC(=O)N1CCNCC1)C(=O)c1cccc(Cl)c1 | 13.5
Cc1cc(NS(=O)(=O)c2ccccc2F)ccc1-n1cccc1C(=O)O | -19.7
Cc1ccc(CN2C[C@@H]3COC[C@H](NS(C)(=O)=O)[C@@H]3C2)o1 | 6.38
C=C(C)Cn1nnc(C2(NC(=O)c3ccccc3)CCCC2)n1 | 71.2
CC(C)c1cc(C(=O)N2CCC3(CCc4ccccc4C(=O)N3)C2)on1 (stereo not given) | 22.45
O=c1[nH]c(NCc2cccc(OC(F)F)c2)nc2c1CCNC2 | 88
c1ccc(CN2CCC3(CC2)CC(Nc2nccs2)CO3)nc1 (stereo not given) | 53.2
Cc1cccc(C(=O)N2CC[C@@H]3CN(c4ncccn4)CCO[C@@H]3C2)c1 | 4.27
O=c1c(NCCO)c(N2CCN(c3ccccc3)CC2)c1=O | 29.8
O=C(NCCO)c1coc(Cn2cnc3ccccc32)n1 | 52
Cc1cc(-n2nc(C)nc2-c2cn(CCN)nn2)ccn1 | 41.5
Cn1nccc1CN1CCCC(COc2ccccc2F)C1 (stereo not given) | 17.4
Cn1ccc(NC(=O)NC2CCCN(c3ccccc3Cl)C2=O)n1 (stereo not given) | 74
